The text below walks through data of PubChem BioAssay AID463095 (Sanford-Burnham Center for Chemical Genomics, 2010).

The list shows a part of the results. Active and inactive are the calls of the source.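 The calls were made as follows: active = proliferation increase above 40% at any of the four tested concentrations; inactive = the rest.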

The assay in a line: inducers of beta-cell proliferation in MIN6, confirmation, MIN6 cells, mouse (AID 463095). The note with it: ATPlite luminescence, 48 h; series mostly up to 50 µM; proliferation increase: at the top concentration. On the technique in general: Cellular ATP, detected with luciferase, serves as a proxy for viable cell number.
On to `O=C(N/N=C/c1c(O)n(Cc2ccccc2)c(=O)[nH]c1=O)c1ccccc1`, for which the “proliferation increase” value is 0.3% (inactive).

Consider `c1cc2c(cc1CCNC1CCCCCC1)OCO2`, for which the “proliferation increase” value was -3.3% (inactive).

With `COC(=O)COc1cc(C)cc2oc(=O)c3c(c12)CCCC3`, the “proliferation increase” value was 2.6% (inactive).
